Screens as filed in PubChem.
MITF TRPM1 inh: MITF TRPM1 promoter inhibition in SK-MEL-5 cells; SK-MEL-5 TRPM1 promoter luciferase, 24 h; inhibition, % at 12.5 µM; hit rate 0.83% among 330,000; AID 488899;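 active = mean inhibition across replicates of 60% or more, whatever share of single replicates reaches that level; inconclusive = some that reach 60%, reason not given; inactive = mean inhibition across replicates below 60%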
PfHsp90 set2: reduces growth (ATP signal) of yeast expressing P. falciparum Hsp90; inhibition, % at 9.4 µM; S. cerevisiae expressing PfHsp90, BacTiter-Glo ATP, 48 h; yeast lacking PDR1 and PDR3 efflux regulators; hit rate 0.32% among 310,000; AID 504621;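 active = every replicate shows inhibition above about 80%, whatever the replicate mean, limit read from the data; inconclusive = mean inhibition reaches the set limit but some replicate falls short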
Wnt act: Wnt/beta-catenin pathway activation | Wnt/beta-catenin reporter cell assay, activator, plate reader | activation, % at 9.35 µM | hit rate 1.2% among 300,000 | AID 743398; in the data active = activation above about 30%, passing the limit was not always enough; inconclusive = no clear call, values can overlap the other calls
MITF act: MITF TRPM1 promoter activation in melanoma cells; SK-MEL-5 TRPM1-promoter luciferase, 24 h; % of positive control, neutral wells = 0; activation, % at 12.5 µM; hit rate 0.75% among 300,000; AID 588334;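 active = mean activation of at least 80% with every replicate also reaching 80%; inconclusive = mean reaches 80% but some replicate falls short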
NSD2 inh: blocks human histone methyltransferase NSD2; NSD2 peptide methylation, AlphaScreen, 120 min; inhibition, % at 12.5 µM; hit rate 0.54% among 310,000; AID 743445; in the data active = inhibition above about 50%
N-glyco inh: N-linked glycosylation inhibition | reporter increase, % at 12.5 µM | D54 ERlucT glycosylation luciferase reporter, 24 h; percent of 100 nM tunicamycin response | hit rate 0.23% among 360,000;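 active = mean luciferase reporter signal, scaled so untreated is 0 and the glycosylation-blocking control 100, at or above a set limit in every replicate; inconclusive = mean reaches the limit but not every replicate does; inactive = mean below the limit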;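 also: luciferase carries N-glycosylation sites so blocking glycosylation raises the light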
Hits are given with their value. Rows were chosen to be rich in hits. Some 2.9% of all compounds tested hit in one or more screens of this group.

`Cc1cc(C(F)(F)F)n2nc(-c3cccs3)cc2n1` gave MITF TRPM1 inh inactive, PfHsp90 set2 inactive, Wnt act inactive, MITF act inactive, NSD2 inh inactive and N-glyco inh inactive.
For CN(Cc1ccsc1)C(=O)CCc1nnc(Cc2c[nH]c3ccccc23)o1 the results were MITF TRPM1 inh inactive, PfHsp90 set2 inactive, Wnt act inactive, MITF act inactive, NSD2 inh inactive and N-glyco inh inactive.
Screening Cc1ccc2c(c1)cc(CN(C(=O)N1CCOCC1)C1CCCC1)c1nnnn12 returned MITF TRPM1 inh inactive, PfHsp90 set2 inactive, Wnt act inactive, MITF act inactive, NSD2 inh inactive and N-glyco inh 40.2.
Screening O=C(C(=O)N1CCC(CNS(=O)(=O)Cc2ccccc2)CC1)c1cccs1 returned Wnt act inactive.
Screening COc1ccc(-c2csc(NC(=O)c3ccco3)n2)cc1 returned MITF TRPM1 inh inactive, PfHsp90 set2 inactive, Wnt act inactive, MITF act 83, NSD2 inh inactive and N-glyco inh inactive.
Screening O=C(/C=C/c1cccc([N+](=O)[O-])c1)Nc1ccc(NC(=O)c2cccs2)cc1 returned MITF TRPM1 inh inactive, PfHsp90 set2 inactive, MITF act inactive, NSD2 inh inactive and N-glyco inh inactive.
`Cc1c(C(=O)Nc2ccccc2)sc2nc(-c3ccccc3)cn12` gave MITF TRPM1 inh inactive, PfHsp90 set2 inactive, Wnt act 58.3, MITF act inactive, NSD2 inh inactive and N-glyco inh inactive.
`Cc1nc(Sc2nnnn2C)c2c3c(sc2n1)CCC3` gave MITF TRPM1 inh 87, PfHsp90 set2 inactive, Wnt act inactive, MITF act inactive, NSD2 inh inactive and N-glyco inh inactive.
CCOC(=O)CCS(=O)(=O)c1nc(-c2ccccc2)cc(C(F)(F)F)n1 was read as MITF TRPM1 inh 85, PfHsp90 set2 inactive, MITF act inactive and N-glyco inh inactive.
`Nc1cc([N+](=O)[O-])ccc1OCc1ccccc1` gave MITF TRPM1 inh inactive, PfHsp90 set2 inactive, Wnt act 48, MITF act inactive, NSD2 inh inactive and N-glyco inh inactive.
O=C(Nc1ccc2oc(-c3ccc(Cl)c(Cl)c3)nc2c1)c1ncn[nH]1 was read as MITF TRPM1 inh inactive, PfHsp90 set2 inactive, Wnt act 42.1, MITF act inactive, NSD2 inh inactive and N-glyco inh inactive.
`COc1cccc(-c2nnc(NC(=O)c3ccco3)s2)c1` gave MITF TRPM1 inh inactive, PfHsp90 set2 inactive, Wnt act 35, MITF act inactive, NSD2 inh inactive and N-glyco inh inactive.
Screening C(=C\c1ccccn1)/c1ccncc1 returned MITF TRPM1 inh inactive, PfHsp90 set2 inactive, Wnt act inactive, MITF act inactive, NSD2 inh inactive and N-glyco inh inactive.
COc1ccc(-c2nn(-c3ccccc3)cc2/C=N/N=C(N)N)cc1OC was read as MITF TRPM1 inh 94.4, PfHsp90 set2 inactive, MITF act inactive, NSD2 inh inactive and N-glyco inh inactive.
Screening Cc1c(C(=O)OCC(=O)N2CCN(c3ccccc3)CC2)oc2ccccc12 returned MITF TRPM1 inh inactive, Wnt act inactive, MITF act inactive, NSD2 inh inactive and N-glyco inh inactive.
Screening COc1ccc(S(=O)(=O)N2CCC(C(=O)NCCC(=O)Nc3cccc(Cl)c3)CC2)cc1 returned MITF TRPM1 inh inactive, PfHsp90 set2 inactive, Wnt act inactive, MITF act inactive, NSD2 inh inactive and N-glyco inh inactive.
For COc1ccc(OCc2cc(C(=O)NCC3CCCCO3)no2)c(Cl)c1 (stereo unspecified) the results were MITF TRPM1 inh inactive, PfHsp90 set2 inactive, Wnt act inactive, MITF act inactive, NSD2 inh inactive and N-glyco inh inactive.
`O=C(O)c1ccc(N/N=C/c2cccc(F)c2)cc1` gave MITF TRPM1 inh inactive, PfHsp90 set2 inactive, MITF act inactive, NSD2 inh inactive and N-glyco inh inactive.
Screening O=S(=O)(c1ccc(F)cc1)N1CCCc2nc(-c3ccc(F)cc3)ccc21 returned Wnt act inactive.
CCOC(=O)CS(=O)(=O)c1nc(-c2ccccc2)cc(C(F)(F)F)n1 was read as MITF TRPM1 inh 102, PfHsp90 set2 inactive, MITF act inactive, NSD2 inh inactive and N-glyco inh inactive.
Screening O=[N+]([O-])c1ccc(N2N=C(c3ccccc3)CC2c2ccccc2O)cc1 (stereo unspecified) returned MITF TRPM1 inh inactive, PfHsp90 set2 108.2, Wnt act inactive, MITF act inactive, NSD2 inh inactive and N-glyco inh inactive.
